Experimental findings from PubChem BioAssay (EPA / NIEHS) are described below.

For orientation: AC50 means the midpoint of the concentration-response curve, whichever way the signal moves.

SMILES strings stand for the structures. “And” between values parts separate entries of the source, which are not always exact repeats. Equal values may be shown once. More than one record can exist for a structure, and the calls need not agree. The source made the active and inactive calls. The calls were made as follows: active = hit-call score of the fitted dose curve at least 0.9, where 1 is the maximum; inactive = score below 0.9.

A short description of the first experiment: CCTE_Shafer_MEA_acute_per_network_burst_electrodes_number_mean: CCTE's Neural Acute Assay for Mean Number of Electrodes in a Network Burst, Shafer Lab (AID 2284021).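 Also: curves fitted for decreases only so hits reduce electrodes per burst.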 The procedure, abridged:
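Percent change from baseline was computed as mean electrode count per network burst, comparing 40 min recordings before and during compound (0.03-40 uM) exposure. Cultures were rat cortical neurons at DIV 13 or 15, recorded on MEAs at 37 C with an adaptive 8x rms threshold.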
Turning to `CCc1cccc(C)c1N(C(=O)CCl)C(C)COC` (configuration not stated), the AC50 is 5.76 µM (active).

Take `CC(C)=CC1C(C(=O)OCN2C(=O)C3=C(CCCC3)C2=O)C1(C)C` (configuration not stated): the outcome was inactive.

On to `CCc1cnc(C2=NC(C)(C(C)C)C(=O)N2)c(C(=O)O)c1` (configuration not stated), for which the result was inactive.

For the molecule `Nc1c(Cl)cc([N+](=O)[O-])cc1Cl`, the AC50 is 20 µM (active).

`COP(=O)(OC)C(O)C(Cl)(Cl)Cl` (configuration not stated): the molecule was called inactive.

`CCCOCC(=Nc1ccc(Cl)cc1C(F)(F)F)n1ccnc1`: the molecule was classed as inactive.

Regarding `CC[C@H](C)[C@H]1O[C@]2(C=C[C@@H]1C)C[C@@H]1C[C@@H](C/C=C(\C)[C@@H](O[C@H]3C[C@H](OC)[C@@H](O[C@H]4C[C@H](OC)[C@@H](NC)[C@H](C)O4)[C@H](C)O3)[C@@H](C)/C=C/C=C3\CO[C@@H]4[C@H](O)C(C)=C[C@@H](C(=O)O1)[C@]34O)O2`, the AC50 is 615 nM (active) and 8.88 µM (active).

As for `CC1=NNC(=O)N(/N=C/c2cccnc2)C1`, the molecule was classed as inactive.

On to `CC(=NC#N)N(C)Cc1ccc(Cl)nc1`, for which the molecule was classed as inactive.

Regarding `CCOP(=S)(OCC)Oc1ccc2c(C)c(Cl)c(=O)oc2c1`, the AC50 is 4.12 µM (active).

Turning to `C[N+]1(C)CCCCC1`, the outcome was inactive.

As to `COP(=O)(NC(C)=O)SC` (configuration not stated), the molecule was classed as inactive.

Consider `CN(C)[C@@H]1C(=O)C(C(N)=O)=C(O)[C@@]2(O)C(=O)C3=C(O)c4c(O)cccc4[C@@](C)(O)[C@H]3[C@H](O)[C@@H]12`, for which the call was inactive.

As to `C[Si](Cn1cncn1)(c1ccc(F)cc1)c1ccc(F)cc1`, the result was inactive.

For `C=C(C)[C@H]1Cc2c(ccc3c2O[C@@H]2COc4cc(OC)c(OC)cc4[C@@H]2C3=O)O1`, the call was inactive.

As for `FC(F)C(F)(F)OCC(Cn1cncn1)c1ccc(Cl)cc1Cl` (configuration not stated), the outcome was inactive.

Regarding `O=[N+]([O-])c1cc(C(F)(F)F)c(Cl)c([N+](=O)[O-])c1Nc1ncc(C(F)(F)F)cc1Cl`, the AC50 is 0.481 µM (active).

Another experiment can be described thus: CCTE_Shafer_MEA_acute_network_burst_percentage: CCTE's Neural Acute Assay for Percentage of Network Bursts, Shafer Lab (AID 2284022).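 Also: curves fitted for loss so actives lower network burst percentage.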 The procedure, abridged:
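Network burst percentage (spikes in network bursts divided by total spikes) recorded at 37 C over 40 min baseline and 40 min after compound, 0.03-40 uM, in rat cortical cultures at DIV 13 or 15. Analysed as percent change from baseline versus DMSO.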
For the molecule `CCc1cccc(C)c1N(C(=O)CCl)C(C)COC` (configuration not stated), the AC50 was 21.9 µM (active).

As for `CC(C)=CC1C(C(=O)OCN2C(=O)C3=C(CCCC3)C2=O)C1(C)C` (configuration not stated), the call was inactive.

In the case of `CCc1cnc(C2=NC(C)(C(C)C)C(=O)N2)c(C(=O)O)c1` (configuration not stated), the call was inactive.

Turning to `Nc1c(Cl)cc([N+](=O)[O-])cc1Cl`, the AC50 is 26 µM (active).

`COP(=O)(OC)C(O)C(Cl)(Cl)Cl` (configuration not stated): the call was inactive.

For the molecule `CCCOCC(=Nc1ccc(Cl)cc1C(F)(F)F)n1ccnc1`, the molecule was classed as inactive.

Consider `CC[C@H](C)[C@H]1O[C@]2(C=C[C@@H]1C)C[C@@H]1C[C@@H](C/C=C(\C)[C@@H](O[C@H]3C[C@H](OC)[C@@H](O[C@H]4C[C@H](OC)[C@@H](NC)[C@H](C)O4)[C@H](C)O3)[C@@H](C)/C=C/C=C3\CO[C@@H]4[C@H](O)C(C)=C[C@@H](C(=O)O1)[C@]34O)O2`, for which the AC50 is 43 nM (active) and 1.55 µM (active).

`CC1=NNC(=O)N(/N=C/c2cccnc2)C1`: the call was inactive.

`CC(=NC#N)N(C)Cc1ccc(Cl)nc1`: the outcome was inactive.

In the case of `CCOP(=S)(OCC)Oc1ccc2c(C)c(Cl)c(=O)oc2c1`, the AC50 is 27.2 µM (active).

Take `C[N+]1(C)CCCCC1`: the result was inactive.

For the molecule `COP(=O)(NC(C)=O)SC` (configuration not stated), the molecule was classed as inactive.

Consider `CN(C)[C@@H]1C(=O)C(C(N)=O)=C(O)[C@@]2(O)C(=O)C3=C(O)c4c(O)cccc4[C@@](C)(O)[C@H]3[C@H](O)[C@@H]12`, for which the result was inactive.

Consider `C[Si](Cn1cncn1)(c1ccc(F)cc1)c1ccc(F)cc1`, for which the AC50 is 20 µM (active).

Consider `C=C(C)[C@H]1Cc2c(ccc3c2O[C@@H]2COc4cc(OC)c(OC)cc4[C@@H]2C3=O)O1`, for which the molecule was called inactive.

Consider `FC(F)C(F)(F)OCC(Cn1cncn1)c1ccc(Cl)cc1Cl` (configuration not stated), for which the call was inactive.

As for `O=[N+]([O-])c1cc(C(F)(F)F)c(Cl)c([N+](=O)[O-])c1Nc1ncc(C(F)(F)F)cc1Cl`, the AC50 was 1.13 µM (active).

The next experiment is described as follows: CCTE_Shafer_MEA_acute_cross_correlation_area: CCTE's Neural Acute Assay for Area of Cross Correlation, Shafer Lab (AID 2284024).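 Also: area under pooled inter-electrode spike cross-correlation near zero lag as percent change from own baseline; curves fitted for loss of cross-correlation area so actives lower synchrony.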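 As to outcome: rat primary cortical neuron networks on 48-well MEA at DIV 13 or 15 with 40 min exposure.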 The procedure, abridged:
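Percent change in well-wide cross-correlation area (window around zero lag) between 40 min baseline and 40 min post-compound recordings, 37 C; rat cortical cultures on MEA at DIV 13 or 15, dosed 0.03-40 uM, wells needing >/= 10 active electrodes.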
For `CCc1cccc(C)c1N(C(=O)CCl)C(C)COC` (configuration not stated), the outcome was inactive.

Consider `CC(C)=CC1C(C(=O)OCN2C(=O)C3=C(CCCC3)C2=O)C1(C)C` (configuration not stated), for which the call was inactive.

For the molecule `CCc1cnc(C2=NC(C)(C(C)C)C(=O)N2)c(C(=O)O)c1` (configuration not stated), the molecule was called inactive.

For the molecule `Nc1c(Cl)cc([N+](=O)[O-])cc1Cl`, the molecule was called inactive.

`COP(=O)(OC)C(O)C(Cl)(Cl)Cl` (configuration not stated): the call was inactive.

For the molecule `CCCOCC(=Nc1ccc(Cl)cc1C(F)(F)F)n1ccnc1`, the AC50 is 0.44 µM (active).

`CC[C@H](C)[C@H]1O[C@]2(C=C[C@@H]1C)C[C@@H]1C[C@@H](C/C=C(\C)[C@@H](O[C@H]3C[C@H](OC)[C@@H](O[C@H]4C[C@H](OC)[C@@H](NC)[C@H](C)O4)[C@H](C)O3)[C@@H](C)/C=C/C=C3\CO[C@@H]4[C@H](O)C(C)=C[C@@H](C(=O)O1)[C@]34O)O2`: the AC50 is 0.00626 µM (active) and the molecule was classed as inactive.

Consider `CC1=NNC(=O)N(/N=C/c2cccnc2)C1`, for which the result was inactive.

In the case of `CC(=NC#N)N(C)Cc1ccc(Cl)nc1`, the outcome was inactive.

For `CCOP(=S)(OCC)Oc1ccc2c(C)c(Cl)c(=O)oc2c1`, the molecule was classed as inactive.

Consider `C[N+]1(C)CCCCC1`, for which the result was inactive.

Consider `COP(=O)(NC(C)=O)SC` (configuration not stated), for which the molecule was called inactive.

For `CN(C)[C@@H]1C(=O)C(C(N)=O)=C(O)[C@@]2(O)C(=O)C3=C(O)c4c(O)cccc4[C@@](C)(O)[C@H]3[C@H](O)[C@@H]12`, the call was inactive.

As to `C[Si](Cn1cncn1)(c1ccc(F)cc1)c1ccc(F)cc1`, the AC50 is 1.67 µM (active).

`C=C(C)[C@H]1Cc2c(ccc3c2O[C@@H]2COc4cc(OC)c(OC)cc4[C@@H]2C3=O)O1`: the outcome was inactive.

For the molecule `FC(F)C(F)(F)OCC(Cn1cncn1)c1ccc(Cl)cc1Cl` (configuration not stated), the outcome was inactive.

`O=[N+]([O-])c1cc(C(F)(F)F)c(Cl)c([N+](=O)[O-])c1Nc1ncc(C(F)(F)F)cc1Cl`: the AC50 is 0.263 µM (active).
